Most compounds without a hit are left out; they make up all but 3.5% or so of the library.
UGM FP inh: blocks M. tuberculosis UGM enzyme | P9WIQ1 | purified UGM, fluorescence polarization probe displacement | inhibition, % at 10 µM | 320,000 compounds, 0.06% hits | AID 504406; in the data active means inhibition above about 10%, passing the limit was not always enough
Rv3671c protease: Rv3671c (M. tuberculosis) protease inhibition; P9WHR9; inhibition, % at 5.96 µM; 320,000 compounds, 0.048% hits; AID 2606; in the data active means inhibition above about 38%;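 further: extracellular domain of Rv3671c used as enzyme; 0% = enzyme with DMSO and 100% = no enzyme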
Target sequence (P9WHR9 whole entry, looked up, the tested form may be a part): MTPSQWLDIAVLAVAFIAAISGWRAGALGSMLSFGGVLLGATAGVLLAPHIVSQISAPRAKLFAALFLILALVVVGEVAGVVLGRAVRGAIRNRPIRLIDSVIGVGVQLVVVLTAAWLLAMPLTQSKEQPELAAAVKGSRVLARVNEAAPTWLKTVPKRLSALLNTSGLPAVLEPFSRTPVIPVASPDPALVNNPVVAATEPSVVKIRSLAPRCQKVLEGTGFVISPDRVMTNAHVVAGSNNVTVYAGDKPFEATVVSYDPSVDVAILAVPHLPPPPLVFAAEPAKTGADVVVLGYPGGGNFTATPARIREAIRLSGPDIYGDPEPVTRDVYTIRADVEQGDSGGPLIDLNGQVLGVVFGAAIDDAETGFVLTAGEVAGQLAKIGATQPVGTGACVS
Mtb FBA inh: inhibitors of M. tuberculosis fructose-bisphosphate aldolase; purified M. tuberculosis FBA, fluorescence read-out; 360,000 compounds, 2.3% hits; P9WQA3; inhibition, % at 1 µM; AID 588726; in the data active means inhibition above about 27%;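 further: 0% = vehicle and 100% = reference inhibitor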
Mtb hypoxia inh: inhibitors of hypoxia-regulated fluorescent reporter in Mycobacterium tuberculosis. fluorescence inhibition, % (no concentration beside the values). M. tuberculosis hypoxia-regulated fluorescent reporter, fluorescence. 300,000 compounds, 0.1% hits. AID 1159583; in the data active means fluorescence inhibition mostly above about 23%, no sharp cut-off; inactive means mostly below about 17%
GDH-TPI inh: counter-screen for M. tuberculosis FBA inhibitors: GDH-TPI coupled enzymes; GDH-TPI coupled enzyme counterscreen, NADH absorbance; inhibition, % at 4.8 µM; 360,000 compounds, 1.2% hits; in the data active means inhibition above about 30%;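 further: 0% = DMSO wells and 100% = wells lacking the enzyme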
FadD28 FP inh: inhibitors of Mycobacterium tuberculosis FadD28 bisubstrate binding; FadD28 bisubstrate probe binding, fluorescence polarization; inhibition, % at 12.5 µM; 360,000 compounds, 0.22% hits; AID 588549; in the data active means inhibition above about 8.5%, passing the limit was not always enough
* hit, by the source's call; . = no result given; + = active, no number; ! = a repeat was not active.

SMILES	UGM FP inh	Rv3671c protease	Mtb FBA inh	Mtb hypoxia inh	GDH-TPI inh	FadD28 FP inh
COc1ccc(-c2c(-c3cc(OC)cc(OC)c3)n(C)c3ccc(-c4ccc5cc[nH]c5c4)cc23)cc1	5	4	114*	3	35*	-3
O=C(NN=Cc1ccc(N(CCCl)CCCl)cc1)C(=O)c1c[nH]c2ccccc12	.	.	-2	9	43*	0
COc1ccc(N2CCN(C(=O)COC(=O)c3cccc(OC)c3O)CC2)cc1	-3	5	-2	3	9	-2
CCOc1cc(/C=C2\C(=O)N(c3nc(-c4ccc(Br)cc4)cs3)N=C2c2ccccc2)ccc1O	-1	18	1	4	31*	27*
COc1ccccc1Nc1ccc2c(O)cc(S(=O)(=O)O)cc2c1	.	.	21	9	18	70*
CN(C)c1ccc(C2/C(=C(/O)c3ccccc3)C(=O)C(=O)N2CCCC(=O)O)cc1 (stereo not given)	-1	3	-2	-11	31*	-1
CC1CN(C(C)CO)C(=O)c2cc(NC(=O)c3ccncc3)ccc2OC1CN(C)C(=O)NC1CCCCC1 (stereo not given)	.	.	.	10	.	.
Cc1cccn2c(=O)c(/C=C(\C#N)C(=O)NC3CCS(=O)(=O)C3)c(N3CC(C)OC(C)C3)nc12 (stereo not given)	0	-10	120*	11	7	-3
S=c1[nH]nc(-c2ccccc2)n1/N=C/C=C/c1ccco1	1	-7	-2	.	33*	-2
O=C(O)CCCNC(=O)/C(=C\C=C\c1ccccc1)NC(=O)c1ccccc1Cl	0	4	-1	-8	20	-3
O=C(CSc1nnc(-c2ccc(Cl)cc2)n1-c1ccccc1)NN=Cc1ccccc1C(=O)O	.	.	.	19	.	.
C/C(C=NNC(=O)c1cc(-c2cccn2C)n[nH]1)=C\c1ccccc1	.	.	.	13	.	.
COC(=O)c1cc(C(=O)OC)n(Cc2ccc(Cl)cc2Cl)n1	-5	-3	3	9	11	-3
COc1ccc(/C=C/c2nnc(NC(=O)C(C)(C)C)s2)cc1	0	1	9	8	52*	-1
Cc1ccc(/C=C/C(=O)OCC(=O)N(CC(C)C)c2c(N)n(Cc3ccccc3)c(=O)[nH]c2=O)o1	-1	-10	0	.	42*	-1
O=c1c2ccccc2nc(/C=C/c2ccc(Br)cc2)n1CCCO	-1	1	0	1	22	-3
CCOC(=O)CN1C(=O)NC(c2ccccc2)C(C(C)=O)C1C (stereo not given)	.	.	.	4	.	.
CC1CCCC(C)N1C(=C(Cl)Cl)C(=C1SCCS1)[N+](=O)[O-] (stereo not given)	1	9	-1	9	8	16*
Cc1nc2oc(C(=O)c3ccccc3)c(N)c2c2c1COC(C)(C)C2	2	-2	6	-11	17	-1
O=C(COc1ccc2c(-c3ccccc3)cc(=O)oc2c1)NCCCN1CCOCC1	-4	7	-1	6	11	0
CCN(CC)S(=O)(=O)c1cccc(C(=O)NN=Cc2ccc([N+](=O)[O-])o2)c1	.	.	.	13	.	.
Cc1c(C)c2c(OCC(=O)N3CCC(C(N)=O)CC3)cc3c(c2oc1=O)CCC(C)(C)O3	0	-10	+	.	27	2
C=CCC(CC(=O)NC(CO)Cc1ccccc1)C(=O)NC(COC(=O)C(CC=C)Cc1ccc(F)cc1)Cc1ccccc1 (stereo not given)	.	.	.	38*!	.	.
O=S(=O)(Nc1ccccc1)c1ccc(-c2cnc(C3CC3)o2)cc1	-1	4	18	1	6	0
CCOC(=O)c1sc(NC(C)=O)nc1C	1	1	0	2	-2	0
SMILES	UGM FP inh	Rv3671c protease	Mtb FBA inh	Mtb hypoxia inh	GDH-TPI inh	FadD28 FP inh
CC(C)Oc1ccc(Br)cc1C(=O)NN=Cc1c[nH]c2ccccc12	.	.	.	-1	.	.
COP(=O)(OC)c1nc(-c2cccc3ccccc23)oc1N1CCCCC1	-1	2	+	4	10	-1
Cc1nn2c(-c3ccccc3)c(-c3ccccc3)nc2[nH]c1=O	1	1	8	.	17	1
NC1=NCC(c2ccccc2)N1CCCCC1CCCCC1 (stereo not given)	.	.	.	4	.	.
Nc1c(C(=O)Nc2ccccc2)c2nc3ccccc3nc2n1CCCN1CCOCC1	-1	16	5	15	12	-27
Cc1ccc(S(=O)(=O)c2c(C)nn(C(C)(C)C)c2OC(=O)c2ccc(Br)o2)cc1	-1	4	-1	.	5	-1
CCc1nc(Nc2ccc3c(c2)OCCO3)c2oc3ccccc3c2n1	-2	-2	-1	2	33*	0
CCOC(=O)C1CCN(Cc2ccccn2)CC1	1	-3	.	.	.	.
CC(=NNC(=O)COc1ccccc1-c1ccccc1)c1ccc(O)cc1O	.	.	.	8	.	.
CCOc1ccc(/C=C(\C#N)C(=O)c2c(C)[nH]c3ccccc23)cc1OC	-2	0	0	6	13	-5
O=[N+]([O-])c1ccc(NN=Cc2ccco2)nc1	.	.	-13	10	33*	1
O=C(c1ccncc1)c1ccc(N2CCN(C3CC(=O)N(Cc4cccs4)C3=O)CC2)cc1 (stereo not given)	1	8	-4	5	38*	0
Cn1c2ccccc2c2nnc(SCC(=O)Nc3cccc(O)c3)nc21	1	0	1	1	35*	1
Cc1cc(C)cc(NC(=O)Nc2cccnc2)c1	-2	.	-2	2	6	-4
CC(C)c1nn2c(N)c(/C=C3\C=Nc4ccccc43)c(=O)nc2s1	1	0	1	-13	12	-1
CCNC(=O)/C(C#N)=C/c1c(N2CCCCCC2)nc2ccccn2c1=O	1	-10	135*	15	19	-1
Cc1[nH]nc2c1C(=NO)CC(c1ccccc1)C2 (stereo not given)	.	.	.	12	.	.
CC(=NNC(=O)CNC(=O)c1cccnc1)c1ccc(Cl)cc1	.	.	.	0	.	.
O=C(CSc1ccc(Cl)cc1)NN=Cc1cccnc1	.	.	.	9	.	.
N#Cc1nc(-c2ccccc2Cl)oc1N1CCN(C(=O)c2ccco2)CC1	-1	-5	5	8	10	-1
N#Cc1c(N)n(CCCN2CCOCC2)c2nc3ccccc3nc12	0	-5	192*	.	18	0
CCCOC(=O)c1ccc(NC(=O)c2cc(OC)c(OC)c(OC)c2Br)cc1	-3	-8	-2	3	4	13*
CC(=NNC(=O)COc1ccc(C(C)(C)C)cc1)c1ccc2c(c1)OCCO2	.	.	.	1	.	.
COc1ccc(-c2cc3ccc(O)cc3oc2=O)cc1	4	0	+	2	27	-1

Bioassay records as filed in PubChem.
